Screening data: PubChem, National Center for Advancing Translational Sciences (NCATS)
This is a sample that favours compounds with a hit; in the whole collection about 5.2% have one here.
mIDH1 inhibitor: inhibitors of human mutant IDH1 R132H; Potency, µM (titrated, usually from 76.6 µM), inactives show at the top dose activity change, negative = inhibition, actives largely listed as inhibitors; hit rate 0.093% among 390,000; IDH1-R132H enzyme, NADPH consumption, diaphorase/resazurin fluorescence; O75874; note: nearly all actives have a fitted effect of over 65% in size
Target sequence (O75874 whole entry R132H, stated change not applied): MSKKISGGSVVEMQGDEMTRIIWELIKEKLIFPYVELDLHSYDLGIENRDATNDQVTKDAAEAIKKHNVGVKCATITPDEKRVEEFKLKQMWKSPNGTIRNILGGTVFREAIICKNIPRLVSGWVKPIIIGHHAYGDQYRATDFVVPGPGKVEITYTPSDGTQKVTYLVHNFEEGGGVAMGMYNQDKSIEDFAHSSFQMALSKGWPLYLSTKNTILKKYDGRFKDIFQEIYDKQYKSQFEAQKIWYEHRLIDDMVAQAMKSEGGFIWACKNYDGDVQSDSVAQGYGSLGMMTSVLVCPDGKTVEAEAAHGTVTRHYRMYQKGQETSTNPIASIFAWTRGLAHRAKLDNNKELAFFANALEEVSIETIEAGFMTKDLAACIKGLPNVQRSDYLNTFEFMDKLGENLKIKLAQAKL
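IDH1-R132H (0.5 ug/mL) preincubated 30 min with compound, then NADPH (0.016 mM) and alpha-KG (2 mM) added; 80 min at RT, pH 7.5. Remaining NADPH coupled via diaphorase/resazurin to fluorescence (540/590 nm); concentration-response curves normalized to no-enzyme control.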
VDR inhibitor: inhibitors of human vitamin D receptor; AID 504847; VDR-SRC2-3 peptide fluorescence polarization, 2 h; hit rate 0.93% among 400,000; P11473; Potency, µM, without a hit: max response, negative = inhibition, most hits filed as inhibitors
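Reagent solutions, kept cold and dark, are dispensed first; compounds are then pinned in at 23 nl, plates briefly spun, and incubated 2 h at ambient temperature. Inhibition of VDR–SRC2-3 peptide binding is read by fluorescence polarization.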
Sfp inh: Sfp phosphopantetheinyl transferase inhibition; Q9F4F7; Biochemical Sfp PPTase activity, qHTS; Potency, µM, without a hit: largest response in the series, negative = inhibition, most hits filed as inhibitors; hit rate 3.5% among 310,000; AID 1490;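 note: the enzyme is Sfp with the accession as filed and its product quenches rhodamine fluorescence; 0% = enzyme reaction without inhibitor and -100% = no enzyme wells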
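Step 1, compound plus 15 nM Sfp-PPTase, 15 min, room temperature. Step 2, add rhodamine-CoA (5 uM) and BHQ-2-YbbR (12.5 uM). Step 3, read 525/598 nm fluorescence at 0 and 30 min.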
TrxR1 substrate: substrates of rat thioredoxin reductase 1. O89049. purified TrxR1 substrate turnover, NADPH consumption readout. Potency, µM (titrated, usually from 114 µM), without a hit: at the highest dose activity change, negative = substrate turnover. hit rate 0.01% among 390,000. AID 588456; note: nearly all actives have a fitted effect of over 50% in size
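Rat TrxR1, dispensed at 90 nM, was prereduced with 400 uM NADPH (final) for 5 min at ~22 deg C, then incubated with compound 15 min before 400 uM selenite. A first-read NADPH fluorescence drop versus no-compound background flagged substrates.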
rTrxR1 inhibitor: blocks rat thioredoxin reductase 1. Potency, µM (doses to about 114 µM), for inactives: at the top dose activity change, negative = inhibition, actives largely listed as inhibitors. recombinant rTrxR1, NADPH fluorescence consumption, selenite substrate. hit rate 1% among 390,000. O89049. AID 588453; note: nearly all actives have a fitted effect of over 65% in size
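Rat TrxR1 (90 nM in the dispensed reagent) was pre-reduced with 400 uM NADPH for 5 min at room temperature, then incubated with compound for 15 min. After 400 uM selenite was added, NADPH fluorescence (Ex 340/Em 450 nm) was followed for 8 min.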
PLK1 PBD block: blocks phosphopeptide binding to human PLK1 polo-box domain. Potency, µM, inactives show max response, negative = inhibition, hits mostly inhibitors. AID 720504. Plk1 PBD binding of FITC phosphopeptide, fluorescence polarization. hit rate 2.8% among 360,000; note: series mostly up to about 57 µM; nearly all actives have a fitted effect of over 65% in size
The depositor's hits bear a star; [ ] = remark or other dose. Calls come from the whole dose curve; as a rule, active = well fitted curve in the direction sought with a large enough effect; inconclusive = small, poorly fitted or top-dose-only effect, or another doubt; inactive = no such curve, though single readings can be large; an effect the other way counts as inactive or inconclusive. Unless noted, % is set by controls: 0 for no effect and ±100 for the full control effect; potency is the fitted concentration of half-maximal effect.

Screening CCOC(=O)C1CCCN(C(=O)c2cccc(NC(=O)c3nsc4ccccc34)c2)C1 (configuration not stated) returned mIDH1 inhibitor 0%, VDR inhibitor 10%, TrxR1 substrate 0%[57.1 µM] and rTrxR1 inhibitor 13%[57.1 µM].
`CN(C(=O)C(=O)Nc1ccc2nc3n(c(=O)c2c1)CCCCC3)c1cccc(C(F)(F)F)c1` gave mIDH1 inhibitor 4%, VDR inhibitor -4%, TrxR1 substrate -6% and rTrxR1 inhibitor -2%.
For C[C@@H]1CC2C3CCC4=CC(=O)C=CC4(C)[C@@]3(F)[C@@H](O)CC2(C)[C@@]1(O)C(=O)CO (some centres not stated) the results were VDR inhibitor -1% and Sfp inh 1%.
For COc1ccc(NC(=O)CSc2oc(-c3ccco3)nc2S(=O)(=O)c2ccccc2)c(OC)c1 the results were mIDH1 inhibitor 0%, VDR inhibitor 1%, TrxR1 substrate -3% and rTrxR1 inhibitor -16%.
For Fc1ccc(-n2cc(-c3ccccc3)c3c(=S)nc[nH]c32)cc1 the results were mIDH1 inhibitor inconclusive, VDR inhibitor inconclusive, Sfp inh 14%, TrxR1 substrate -7%, rTrxR1 inhibitor -28% and PLK1 PBD block inconclusive.
O=C(NCc1ccc2c(c1)OCO2)c1ccc2c(c1)N(Cc1ccccc1F)C(=O)c1ccccc1S2=O (configuration not stated) was read as mIDH1 inhibitor -3%, VDR inhibitor -22%, TrxR1 substrate 7% and rTrxR1 inhibitor 33%.
For CCc1ccc(S(=O)(=O)/N=C2/C=C(Sc3ncn[nH]3)C(=O)c3ccccc32)cc1 the results were mIDH1 inhibitor 20%, VDR inhibitor 25µM*, Sfp inh 3.5µM*, TrxR1 substrate 7.9µM*, rTrxR1 inhibitor inconclusive and PLK1 PBD block 1.5µM*.
For CCn1c(C)[n+](CCCS(=O)(=O)[O-])c2cc(Cl)c(Cl)cc21 the results were mIDH1 inhibitor 8%, VDR inhibitor -12%, Sfp inh -5%, TrxR1 substrate 21%[57.1 µM], rTrxR1 inhibitor 2%[57.1 µM] and PLK1 PBD block -4%.
`Cc1cccc(N(CC(=O)NCCSCc2ccco2)S(=O)(=O)c2ccccc2)c1` gave mIDH1 inhibitor -1%, VDR inhibitor -9%, Sfp inh 56µM*, TrxR1 substrate 2%, rTrxR1 inhibitor 11µM* and PLK1 PBD block -5%.
Screening COc1ccc(-n2nc3cc(C)c(N)c(Br)c3n2)cc1 returned mIDH1 inhibitor 16%, VDR inhibitor -1%, Sfp inh 40µM*, TrxR1 substrate 7%, rTrxR1 inhibitor 11%[57.1 µM] and PLK1 PBD block 3.8µM*.
Screening CCOC(=O)c1cccc(NC(=O)COc2ccc([N+](=O)[O-])cc2)c1 returned mIDH1 inhibitor 0%, VDR inhibitor 7%, Sfp inh 12%, TrxR1 substrate 7%[2.29 µM], rTrxR1 inhibitor -5%[2.29 µM] and PLK1 PBD block inconclusive.
O=C(CCS(=O)(=O)c1ccc2c(c1)NC(=O)CO2)NCCc1ccccc1 was read as mIDH1 inhibitor 0%, VDR inhibitor inconclusive, Sfp inh 8%, TrxR1 substrate -9%[57.1 µM], rTrxR1 inhibitor 29%[57.1 µM] and PLK1 PBD block 19µM*.
`C=C(C)c1cc2c(ccc3ccc(=O)oc32)o1` gave mIDH1 inhibitor 4%, VDR inhibitor 9%, TrxR1 substrate 12%, rTrxR1 inhibitor 3% and PLK1 PBD block -9%.
For COc1ccc(C2(CNC(=O)/C=C\c3ccco3)CCCC2)cc1OC the results were mIDH1 inhibitor 12%, VDR inhibitor 14%, Sfp inh 18µM*, TrxR1 substrate -1%, rTrxR1 inhibitor 10µM* and PLK1 PBD block inconclusive.
`COc1ccccc1Cn1[nH]nnc1=S` gave mIDH1 inhibitor 0%, VDR inhibitor -15%, Sfp inh 40µM*, TrxR1 substrate 9%[57.1 µM], rTrxR1 inhibitor -20%[57.1 µM] and PLK1 PBD block 24µM*.
Screening COc1ccc(NC(=S)NCCCN2CCCC2=O)c(OC)c1 returned mIDH1 inhibitor -8%, VDR inhibitor -7%, Sfp inh 40µM*, TrxR1 substrate 5%[57.1 µM], rTrxR1 inhibitor 8%[57.1 µM] and PLK1 PBD block inconclusive.
`CCOC(=O)C1=NN(c2ccccc2)C(=O)/C1=C\c1ccc(N(C)C)cc1` gave mIDH1 inhibitor 4%, VDR inhibitor inconclusive, Sfp inh -10%, TrxR1 substrate -4%, rTrxR1 inhibitor inconclusive and PLK1 PBD block 1.9µM*.
For COc1cc(CNc2ccc(N3CCCC3)cc2)cc(Cl)c1OC the results were mIDH1 inhibitor 32%, VDR inhibitor 5.6µM*, Sfp inh 14µM*, TrxR1 substrate 4%[57.1 µM], rTrxR1 inhibitor inconclusive and PLK1 PBD block 21µM*.
Screening COc1ccc(OCC(=O)Nc2ccc3c(c2)nc(CN2CCCC2)n3C)cc1 returned mIDH1 inhibitor -2%, VDR inhibitor 3%, Sfp inh -6%, TrxR1 substrate 12%[57.1 µM], rTrxR1 inhibitor 8%[57.1 µM] and PLK1 PBD block 27µM*.
Screening O=C(CN1C(=O)NC(Cc2c[nH]c3ccccc23)C1=O)NCCc1ccccc1 (configuration not stated) returned mIDH1 inhibitor 10%, VDR inhibitor -16%, Sfp inh 9%, TrxR1 substrate 0%, rTrxR1 inhibitor 17% and PLK1 PBD block -11%.
`O=C(CCS(=O)(=O)c1ccccc1)N(CCCN1CCOCC1)c1nc2c(F)cccc2s1` gave mIDH1 inhibitor -1%, VDR inhibitor inconclusive, TrxR1 substrate -10%, rTrxR1 inhibitor 3.2µM* and PLK1 PBD block inconclusive.
Screening COc1ccc2[nH]c3c(c2c1)CCN1C(=O)C(CC(=O)NCc2ccc(OC)c(OC)c2)C[C@H](C(=O)N2CCOCC2)[C@@]31C (some centres not stated) returned mIDH1 inhibitor 7%, VDR inhibitor -17%, TrxR1 substrate 1%, rTrxR1 inhibitor -6% and PLK1 PBD block 27µM*.
`COC(=O)c1c(OC)cc2c(c1C)Oc1c(Cl)c(O)c(Cl)c(C)c1C(=O)O2` gave VDR inhibitor 40µM* and Sfp inh -28%.
`COc1ccc(/C=C2/CCCC(CN(C)C)C2=O)cc1` (configuration not stated) gave mIDH1 inhibitor 2%, VDR inhibitor inconclusive, TrxR1 substrate 5%[57.1 µM], rTrxR1 inhibitor inconclusive and PLK1 PBD block 24µM*.
Screening Cc1ccc(C)c(CN2CCCNC2=O)c1 returned mIDH1 inhibitor -3%, VDR inhibitor 1%, Sfp inh 50µM*, TrxR1 substrate -3%, rTrxR1 inhibitor 20% and PLK1 PBD block -12%.
CN(C)c1ccc(/C=N/NC(=O)c2nonc2N)cc1[N+](=O)[O-] was read as mIDH1 inhibitor 2%, VDR inhibitor -17%, Sfp inh 16%, TrxR1 substrate -6%[57.1 µM], rTrxR1 inhibitor 14%[57.1 µM] and PLK1 PBD block 27µM*.
`Cc1ccc(CSc2nnc(-c3ccncc3)n2C)cc1` gave mIDH1 inhibitor 2%, VDR inhibitor 9%, Sfp inh 7%, TrxR1 substrate 7%[57.1 µM], rTrxR1 inhibitor -10%[57.1 µM] and PLK1 PBD block 4%.
